In PubChem BioAssay (NCI):
The panel holds about 83,000 compounds, 20% with a hit somewhere; the sample as a whole holds those more often.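 Note: values are percent growth. 100 is the growth of untreated cells, values between 100 and 0 indicate rising inhibition; between -100 and 0 indicates cell death.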 A number with no mark means an inactive call. The source made the active and inactive calls. The calls were made as follows: active = growth percent below 10; inactive = the rest.

Tests used:
Assay in all cases: NCI-60 one-dose screen, 48 h (100 = growth as untreated, 0 = no growth, -100 = all killed)
Details in all cases: 10 µM unless noted
[1] = system: NCI-H23 lung
[2] = system: NCI-H226 lung
[3] = system: HOP-62 NSCLC
[4] = system: NCI-H460 lung
[5] = system: HOP-92 NSCLC
[6] = system: A549/ATCC NSCLC
[7] = system: 786-0 renal
[8] = system: COLO 205 colon
[9] = system: DU-145 prostate
[10] = system: MALME-3M melanoma
[11] = system: MDA-MB-231 breast
[12] = system: RXF 393 renal
[13] = system: SF-268 CNS
[14] = system: SF-295 CNS
[15] = system: SF-539 CNS
[16] = system: UACC-257 melanoma
[17] = system: M14 melanoma
[18] = system: NCI-H522 lung
[19] = system: K-562 leukemia

Row | SMILES | growth [1] | growth [2] | growth [3] | growth [4] | growth [5] | growth [6] | growth [7] | growth [8] | growth [9] | growth [10] | growth [11] | growth [12] | growth [13] | growth [14] | growth [15] | growth [16] | growth [17] | growth [18] | growth [19]
1 | COc1ccc(N(CC(=O)NCCC[Te]c2ccccc2)C(=O)CCSC2=C(C)C(=O)c3ccccc3C2=O)cc1 | -49.3% (active) | -54.8% (active) | -46.4% (active) | -73.5% (active) | -49.8% (active) | -52.4% (active) | -22.1% (active) | -97.9% (active) | -10.1% (active) | -11.7% (active) | -61.6% (active) | -26.5% (active) | 3.17% (active) | -50.1% (active) | -62.6% (active) | 0.434% (active) | -38.3% (active) | – | –
2 | N#CC1(c2ccccc2)CCN(Cc2ccccc2)CC1 | 98.9% | 101% | 106% | – | 51.8% | 99.5% | 101% | 105% | 107% | 138% | 110% | 105% | 94.9% | 89.9% | 107% | 115% | 106% | 92.6% | 98.3%
3 | O=C1NC(=O)C(=Cc2cccn2CCCCCn2c3ccccc3c(=O)c3ccccc32)C(=O)N1 | 96.3% | 99.1% | 102% | 108% | 90.4% | 100% | 99% | 114% | 113% | 119% | 116% | 110% | 102% | 99.4% | 102% | 104% | 102% | 90.5% | 89.1%
4 | CN(C)C(=O)Oc1ccccc1-c1ccccc1 | 102% | 96.4% | 98.6% | 109% | 95.7% | 87.7% | 106% | 103% | 111% | 110% | 110% | – | 102% | 97.4% | 103% | – | 103% | 101% | 89.5%
5 | O=C([O][Hg][CH2]C1OCCOC1[CH2][Hg][O]C(=O)c1ccccc1)c1ccccc1 (configuration not stated) | 46.7% | 118% | 98.6% | 117% | -88.3% (active) | 101% | 79.4% | -64.7% (active) | 90.1% | -98.3% (active) | 93.2% | -90.1% (active) | 114% | 112% | 79.8% | -96.4% (active) | 73.3% | – | -36% (active)
6 | CCCCCCCCCCCCCCCCCC1OC[C@H](COC(=O)O[C@@H](C(=O)O[C@H]2C[C@@]3(O)[C@@H](OC(=O)c4ccccc4)[C@@H]4[C@]5(OC(C)=O)CO[C@@H]5C[C@H](O)[C@@]4(C)C(=O)[C@H](OC(C)=O)C(=C2C)C3(C)C)[C@@H](NC(=O)c2ccccc2)c2ccccc2)O1 (some centres not stated) | 42.7% | 94.3% | 66.3% | 20.9% | 75% | 43.9% | 91.2% | – | 45.7% | 58.9% | 47.2% | 65.2% | 73.3% | 53% | 43.3% | 72.2% | 29.6% | 60.2% | 37.5%
7 | O=C1C=C2C(=CCOC2O)O1 (configuration not stated) | 60.4% | 34.4% | 59.6% | 71.1% | -22.2% (active) | 71.6% | 47.1% | -87.3% (active) | 9.48% (active) | -28.5% (active) | 66% | -74.8% (active) | 3.53% (active) | 89% | -33.6% (active) | -22.1% (active) | -18.9% (active) | – | –
8 | OCCCCCNC1CCCCC1 | 97.3% | 98.9% | 111% | 109% | 96.1% | 107% | 99.5% | 112% | 115% | 97.3% | 114% | 104% | 113% | 110% | 98% | 99.5% | 101% | 67.8% | 94%
9 | C1CCC2(CC1)OOCNCOO2 | 98.2% | 107% | 103% | 108% | 122% | 102% | 105% | 115% | 111% | 110% | 120% | 116% | 97.3% | 97.4% | 101% | 98.5% | 100% | 89.7% | -35.4% (active)
10 | C#Cc1ccc2c(c1)C(c1ccccc1F)=NCC(=O)N2C | 57.8% | 73.1% | 48.3% | 18.9% | 73.2% | 47.9% | 63.4% | – | 69.9% | 76.7% | 50.6% | 73.8% | 56.3% | 35.6% | 53% | 67.1% | 16.9% | 8.61% (active) | 16.7%
11 | CC(C)=CCC[C@H](C(=O)O)[C@@H]1CC[C@]2(C)C3=C(CC[C@@]12C)[C@@]1(C)CC[C@H](O)C(C)(C)[C@@H]1CC3 | 106% | 109% | 97.3% | 109% | 101% | 81.8% | 92% | 120% | 110% | 106% | 103% | 104% | 101% | 94.6% | 93.2% | 88.9% | 85.9% | 60.8% | 70.4%
12 | O=C1C2C(C(=O)[N]1[Hg][c]1cccs1)C1(Cl)C(Cl)=C(Cl)C2(Cl)C1(Cl)Cl (configuration not stated) | -1.96% (active) | 97.1% | 10.5% | 52.7% | -51.4% (active) | 80.4% | -90.2% (active) | – | 53.8% | -63.7% (active) | -56.2% (active) | -83.5% (active) | 32.3% | 58.3% | 12.6% | -50.8% (active) | -57.9% (active) | -89.8% (active) | -2.45% (active)
